Laboratory results as given in PubChem BioAssay AID2763 (National Center for Advancing Translational Sciences (NCATS), 2010).
Records with an inconclusive call do not appear. A call without a number means that no potency is given here. Active and inactive are the calls of the source. Calls follow the shape of the dose curve; as a rule, active = well fitted inhibition curve with a large enough effect; inconclusive = small, poorly fitted or top-dose-only effect, or effect the other way; inactive = no such curve, though single readings can be large or run the other way.

Assay: Concentration response confirmation VP16 counterscreen for inhibitors of ROR gamma transcriptional activity; also: nearly all actives have a fitted effect of over 70% in size
Conditions: Drosophila S2 Gal4-VP16 UAS-luciferase, luminescence, 20 h; series mostly up to 46.1 µM
How it was run: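 Drosophila Schneider cells stably carrying Gal4-VP16 under metallothionein promoter plus UAS-Photinus luciferase. Compound preincubated 1 hr, then 700 uM copper sulfate induction for 20 hr at ambient temperature; luminescence read.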
Potency is read from the fitted curve at half-maximal effect.

SMILES	Potency
O=c1oc2c3c(nn2c2ccccc12)CCCC3	inactive
COc1cc(OC)c(C2=NOC(C(=O)NCc3cccnc3)C2)cc1Cl (stereo not drawn)	inactive
O=C(O)c1ccc(/C=N/n2cc(-c3ccccc3)[nH]c2=S)cc1	inactive
COc1ccc(CNS(=O)(=O)c2ccc3c(c2)CCN3C(=O)C2CC2)cc1	inactive
CCC(C)[C@H](NC(=O)NCc1ccco1)C(=O)O (stereo partly drawn)	inactive
O=C(CN1CCCCCC1)Nc1ccc(S(=O)(=O)N2CCOCC2)cc1	inactive
CCN(CC(=O)Nc1ccc2c(c1)CCC2)Cc1nc2ccccc2c(=O)[nH]1	15.8 µM (active)
Cc1nnsc1C(=O)NC1CCCc2c1cnn2-c1ccc(C(C)(C)C)cc1 (stereo not drawn)	22.3 µM (active)
O=c1c2cc(Br)ccc2[nH]c(=S)n1Cc1cccnc1	11.2 µM (active)
CCOc1ncccc1C(=O)OCC(=O)Nc1ccc(-c2nc3ccc(C)cc3s2)cc1	3.53 µM (active)
COc1ccc(OC)c(/C=C2\SC(=S)N(C(C(=O)O)c3ccccc3)C2=O)c1 (stereo not drawn)	inactive
CCOc1ccc2nc(NC(=O)c3cnccn3)sc2c1	9.96 µM (active)
Cc1cccc(-c2ocnc2C(=O)Nc2ccccc2NC(=O)c2ccccn2)c1	7.91 µM (active)
COC1CCN(C(=O)c2cc(COc3ccc(-n4cncn4)cc3)on2)CC1	inactive
Cc1sc2ncnc(Sc3nnc4sc5ccccc5n34)c2c1C	inactive
CC(=O)c1cnc2nc(C(F)(F)F)nn2c1C	inactive
CCN1CCCc2cc(CN(CCN3CCOCC3)C(=S)Nc3ccc(C)cc3)ccc21	11.2 µM (active)

SMILES	Potency
O=C(CSCCO)Nc1ccc(C2CCCCC2)cc1	9.96 µM (active)
CN(C)S(=O)(=O)c1ccc(NC(=O)/C=C/c2ccccc2Cl)cc1	inactive
COc1ccc2[nH]c(C)c(CCN(Cc3cccs3)C(=S)Nc3ccccc3OC)c2c1	inactive
Cc1cc(NCc2ccccn2)n2ncc(-c3ccc(Cl)cc3)c2n1	0.996 µM (active)
Cc1cc(NC(=S)NC(=O)/C=C/c2ccc(S(=O)(=O)N3CCOCC3)cc2)ccc1Br	11.2 µM (active)
Cc1cccc(NC(=O)c2cc3ccccc3o2)c1	25 µM (active)
CCOC(=O)[C@@H]1[C@H]2COc3ccc(Br)cc3[C@@H]2N2C(=O)N(c3ccccc3)C(=O)[C@@]12C	inactive
COc1ccc(C(=O)/C=C/c2ccc(OC)cc2OC)c(O)c1	inactive
CCN(CC)c1ccc2cc(-c3nc4ccccc4[nH]3)c(=O)oc2c1	9.96 µM (active)
Cc1ccc(-n2[nH]c3c4c(ccc3c2=O)C(=O)c2ccccc2C4=O)cc1	inactive
CN(Cc1ccccc1)c1ncnc2ccc(Br)cc12	inactive
CCCCCCn1ccc(=N)cc1	11.2 µM (active)
C=C(C)c1cccc(C(C)(C)NC(=O)N2CCN(CC)CC2)c1	inactive
CNC(=O)NC(=O)CSc1nc2cc(C(=O)OC)ccc2c(=O)n1-c1ccccc1	25 µM (active)
COc1ccc(-c2cc(-c3nnc(COC(=O)c4ccncc4)o3)c3ccccc3n2)cc1OC	inactive
COc1ccc(-c2cc(-c3ccccc3)n[nH]2)c(O)c1	19.9 µM (active)
